Assay results reported in PubChem BioAssay (NCI).
Compounds without any hit were thinned out: in the full panel of roughly 79,000, 15% have a hit. Values without a mark were called inactive. Activity calls are given as the source filed them. No stated cut-off is given here; in the data, active means growth inhibition above about 70%; inactive means the rest.

Experiments:
[1] = NCI Yeast Anticancer Drug Screen. Data for the rad50 strain (AID 155);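 further: 0% = growth of vehicle-only cultures of the same strain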; conditions: S. cerevisiae rad50 strain growth inhibition, stronger effect = higher value
In short: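 Growth of the mutant yeast was measured after compound exposure and referenced to vehicle-treated cultures.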

[2] = NCI Yeast Anticancer Drug Screen. Data for the mec2-1 strain (AID 157); conditions: S. cerevisiae mec2-1 strain, stronger effect = higher value
In short: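 Strain: mec2-1 (DNA repair/cell cycle alteration). Compound exposure, then growth measured; inhibition expressed relative to vehicle.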

[3] = NCI Yeast Anticancer Drug Screen. Data for the sgs1 mgt1 strain (AID 161);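 further: 0% = growth of cultures given vehicle only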; conditions: S. cerevisiae sgs1 mgt1 strain, stronger effect = higher value
In short: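 Inhibition of yeast growth, normalised to vehicle-treated controls, is reported for a strain bearing genetic alterations in DNA damage repair.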

[4] = NCI Yeast Anticancer Drug Screen. Data for the cln2 rad14 strain (AID 165);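 further: 0% = growth equal to vehicle treated cultures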; conditions: S. cerevisiae cln2 rad14 strain, stronger effect = higher value
In short: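 Compounds are applied to the cln2 rad14 yeast strain, and growth is then compared with that of vehicle-treated cultures to give inhibition.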

[5] = NCI Yeast Anticancer Drug Screen. Data for the bub3 strain (AID 167); conditions: S. cerevisiae bub3 mutant strain, stronger effect = higher value
In short: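 Whole-cell yeast assay. The mutant strain was incubated with compounds, and growth inhibition was determined by comparison with vehicle-treated cells.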

[6] = NCI Yeast Anticancer Drug Screen. Data for the mlh1 rad18 strain (AID 175); conditions: S. cerevisiae mlh1 rad18 strain growth inhibition, stronger effect = higher value
In short: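 Read-out is yeast growth inhibition, calculated against vehicle-only controls. The compound was applied to a strain engineered with DNA damage repair alterations.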

[7] = at 5.0 µM (retest, dose inferred, filed as 0.5)
[8] = at 50.0 µM (retest, dose inferred, filed as 5.0)

SMILES	growth inhibition [1, 7]	growth inhibition [1, 8]	growth inhibition ([1]; at 50.0 µM)	growth inhibition [2, 7]	growth inhibition [2, 8]	growth inhibition ([2]; at 50.0 µM)	growth inhibition [3, 7]	growth inhibition [3, 8]	growth inhibition ([3]; at 50.0 µM)	growth inhibition [4, 7]	growth inhibition [4, 8]	growth inhibition ([4]; at 50.0 µM)	growth inhibition [5, 7]	growth inhibition [5, 8]	growth inhibition ([5]; at 50.0 µM)	growth inhibition [6, 7]	growth inhibition [6, 8]	growth inhibition ([6]; at 50.0 µM)
COC(=O)C1CCC(c2ccccc2)CC1C(=O)OC (configuration not stated)	2%	10%	24.9%	0%	6%	20.9%	1%	12%	33%	5%	12%	24%	25%	31%	71.2% (active)	-3%	9%	28.6%
O=C1C(=O)N(C(=O)c2ccc(Cl)c(Cl)c2)c2ccc(Cl)cc21	-6%	-4%	13.6%	-9%	2%	24.4%	-7%	6%	35.2%	-9%	-20%	10.8%	-6%	56%	91.6% (active)	-8%	12%	64%
COc1ccc(CC[N+]2(C)COc3cc4oc(=O)cc(C)c4cc3C2)cc1OC (configuration not stated)	5%	9%	-42.5%	0%	-14%	-33.5%	0%	-6%	-27.9%	-21%	9%	34.6%	-8%	0%	-20.9%	9%	7%	-32.5%
CC[N+]1(C)CCC(O)(/C=C/c2ccccc2)C(C(=O)/C=C/c2ccccc2)C1 (configuration not stated)	7%	98% (active)	99.3% (active)	11%	99% (active)	99.7% (active)	12%	54%	99.2% (active)	8%	98% (active)	83% (active)	7%	99% (active)	99.3% (active)	11%	99% (active)	99.3% (active)
CCCCCCN(CCCCCC)CCC(=O)c1ccc2cc(Br)c3ccccc3c2c1	26%	85% (active)	98.6% (active)	38%	95% (active)	98.6% (active)	75% (active)	94% (active)	97.9% (active)	8%	87% (active)	96.8% (active)	20%	92% (active)	98.6% (active)	43%	84% (active)	97.7% (active)
CCCCCCCCCCCCCC(=O)OCC(O)CO (configuration not stated)	2%	2%	-2.25%	2%	28%	6.1%	4%	11%	-0.5%	7%	10%	75.3% (active)	1%	22%	8.05%	3%	12%	8.55%
Cn1c(C(C)(C)OC(=O)Oc2ccccc2)cnc1[N+](=O)[O-]	0%	51%	37.1%	-1%	24%	16.8%	3%	68%	65.5%	4%	31%	30.4%	0%	4%	1.35%	9%	54%	38.8%
Cc1ccc(N=NC(C(=O)c2ccccc2)C(=O)c2ccccc2)cc1	7%	94% (active)	93% (active)	-3%	97% (active)	93.3% (active)	14%	92% (active)	91.3% (active)	7%	94% (active)	87.9% (active)	-3%	95% (active)	93.1% (active)	-2%	95% (active)	92.5% (active)
Cc1cc(=O)oc2c(C)c3oc(CBr)cc3cc12	-11%	79% (active)	54.1%	4%	67%	62.7%	-17%	64%	69.8%	32%	56%	66.2%	-4%	67%	65.4%	-2%	75% (active)	63.1%
